# Compound activity from PubChem BioAssay.
# CRFBP-R2 block = blocks CRF-induced signaling of the CRF-BP/CRF-R2 complex; HEK293 CRF-R2/CRF-BP, CRF-induced calcium fluorescence; inhibition, % at 11.8 µM; 350,000 compounds, 0.59% hits;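 active = inhibition of the ligand-induced calcium signal above about 50% at the single tested concentration, limit read from the data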
# IDE inh = inhibitors of human insulin-degrading enzyme in cells; P14735; HEK cells, FAbetaB cleavage, fluorescence polarization; inhibition, % at 5.59 µM; 320,000 compounds, 0.41% hits;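 active = percent inhibition above the average of all tested compounds plus 3 SD, set per screening campaign, cut at about 16% in these data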;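 note: IDE supplied by intact live HEK cells; FP after avidin binding of uncleaved biotin substrate so inhibition keeps polarization high; 0% = DMSO wells and 100% = 60 µM reference IDE inhibitor Ii1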
# CRFR2-BP ag = CRF-BP/CRF-R2 complex agonism; HEK293 CRF-R2/CRF-BP, calcium dye fluorescence (FLIPR); percent of saturating CRF peptide response; activation, % at 13.2 µM; 350,000 compounds, 0.46% hits; AID 588473;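 active = activation of at least 50%, plus an integration ratio under a set limit after plate pattern correction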;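 note: plate controls were neutral control wells without compound for no effect and CRF at EC100 for full effect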
# IDE act = IDE (human) activation, cell-based; HEK cells, FAbeta-B cleavage, fluorescence polarization; 0% vehicle, 100% cell-free pure enzyme wells; activation, % at 5.96 µM; 340,000 compounds, 0.073% hits;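 active = activation above the mean of all tested compounds plus 3 SD, set per screening campaign, cut at about 17% in these data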
# TPT1 inhibitor = blocks Candida albicans tRNA 2'-phosphotransferase. recombinant caTPT1, FP RNA substrate dephosphorylation. inhibition, % at 5 µM. 300,000 compounds, 0.81% hits. AID 1962;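 active = inhibition above the mean of all tested compounds plus 3 SD, set per screening campaign, cut at about 24% in these data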;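 note: plate controls were DMSO alone for no effect and ferristatin control at 100 nM for full effect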
# Myeloid diff MLP = compounds promoting myeloid differentiation; ER-HoxA9 myeloid progenitors, lysozyme-GFP differentiation, flow cytometry; calls only at 10 µM; 360,000 compounds, 1% hits; AID 624256;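 active = normalized GFP-positive differentiation at or above the plate's own cutoff, the solvent-only control mean plus 3 SD; inconclusive = no clear call, values can overlap the other calls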;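 note: cells exposed to compound for four days before flow analysis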
# The depositor's hits bear a star; i = inactive; ? = inconclusive; . = not tested or not shown; + = active, no number. Hits are enriched below; roughly 2.6% of the tested compounds scored in any of these assays.
SMILES,CRFBP-R2 block,IDE inh,CRFR2-BP ag,IDE act,TPT1 inhibitor,Myeloid diff MLP
N#C/C(=C\c1ccccc1[N+](=O)[O-])C(=O)NC1CCCCC1,-161,11,100*,-22,-8,i
N#Cc1c(N)n(CCc2ccc(F)cc2)c2nc3ccccc3nc12,5,5,0,1,7,i
CN(C(=O)CN1C(=O)S/C(=C\c2ccccc2Cl)C1=O)C1CCS(=O)(=O)C1 (centres undefined),-12,-3,0,1,-4,i
N#C/C(=C/c1cccc(O)c1)C(=O)NCc1ccc(Cl)cc1,-49,3,-1,-4,-3,i
O=C1C=C(c2ccc(-c3ccccc3)cc2)C[C@@H](c2ccc3c(c2)OCO3)C1,-2,1,2,43*,.,i
Cn1c(CCNC(=O)c2ccco2)nc2cc(NC(=O)c3ccco3)ccc21,108*,2,0,4,-2,i
Cc1ccc(NC(=O)c2ccccc2)cc1,0,3,-1,3,-5,i
OC(CN1C2=NCCCN2c2ccccc21)c1ccc2c(c1)OCO2 (centres undefined),0,0,0,4,-3,i
O=C(O)C1C2CCC1C(O)C2 (centres undefined),-11,.,3,.,.,i
C=CCN1CC(=O)N2Cc3[nH]c4ccccc4c3C[C@H]2C1=O,-10,3,6,1,-4,+
Oc1ccccc1C=NCCN=Cc1ccccc1O,16,-1,-2,2,1,i
COc1ccc2c(c1OC)C(=O)N1c3ccccc3COC21 (centres undefined),67*,3,-2,0,-6,i
Cc1cc(NC(=O)CSc2nnc(-c3ccncc3)n2C)n(-c2ccccc2)n1,-1,-5,0,7,0,+
COc1cccc(NC(=S)NC(=O)Cc2ccc(Cl)cc2)c1,-29,1,68*,4,0,i
COc1ccc(C(=O)N2CCC(O)(c3ccc(Cl)cc3)CC2)cc1OC,13,8,1,-5,-2,i
Cc1ccc(S(=O)(=O)NN2C(=O)/C(=C/c3ccccn3)SC2=S)cc1,19,5,-2,7,-3,i
COC(=O)CN1C(c2ccc(Cl)cc2)=Nc2ccc(Cl)cc2C1c1ccccc1 (centres undefined),65*,-3,-2,-3,0,i
CCCN1C(=O)/C(=C/c2ccncc2)SC1=S,0,3,-1,0,0,i
COc1cc(/C=C(/C#N)c2nc3ccccc3[nH]2)ccc1OCC(=O)Nc1ccccc1C,-9,3,1,5,-8,i
COc1ccc([C@H]2CC(=O)C=C(/C=C/c3ccccc3)C2)cc1OC,9,1,-3,4,.,i
Cn1nnnc1Sc1ncnc2scc(-c3ccc(Cl)cc3)c12,-2,-4,6,2,.,i
Fc1cccc(NC(=S)NCc2ccc(Cl)cc2)c1,54*,-3,-3,9,1,i
Cc1nnc(N2C(=O)C(O)=C(C(=O)c3ccco3)C2c2ccc(C(C)(C)C)cc2)s1 (centres undefined),-34,15,40,0,2,+
N#CC(C#N)=C1C=C2C=C(N3CCOCC3)CCC2CC1 (centres undefined),-266,.,248*,58*,.,+
COc1ccc([N+](=O)[O-])cc1NCc1ccccc1,98*,-6,-4,3,2,i
SMILES,CRFBP-R2 block,IDE inh,CRFR2-BP ag,IDE act,TPT1 inhibitor,Myeloid diff MLP
O=C(c1cc(F)ccc1F)C1CCCN(C(=O)c2ccc3nccnc3c2)C1 (centres undefined),-5,4,1,1,-2,i
COc1ccccc1CN1CCCC(C(=O)N(C)Cc2ccccc2)C1 (centres undefined),55*,.,3,5,.,i
O=C(Nc1ccccc1F)Nc1ccc([N+](=O)[O-])cc1Cl,-8,-2,6,-4,3,i
COc1ccc(N(CC(=O)N2CCN(C)CC2)S(=O)(=O)c2ccccc2)cc1,1,3,1,1,-2,i
COC(=O)[C@]12CCCCC=C1N(CCC1=CCCCC1)C(=O)[C@H](CC(=O)N1CCOCC1)C2,.,.,.,.,.,i
Cc1ccc(S(=O)(=O)CCC(=O)Nc2cc(Cl)ccc2-n2cncn2)cc1,50*,6,0,2,0,i
Oc1oc(-c2cccc3ccccc23)nc1/C=N/c1nccs1,-50,13,38,-51,31*,i
COc1ccc(-c2nsc(C(=O)N(c3ccc(F)cc3)C(C(=O)NC3CCCC3)c3ccc(OC)cc3)c2N)cc1 (centres undefined),-31,0,-1,3,-1,i
Cc1ccc(S(=O)(=O)N2C[C@H]3C(=O)C[C@@H](c4cccc(Cl)c4)N(S(=O)(=O)c4ccc(C)cc4)[C@H]3C[C@H]2c2ccc(Cl)cc2)cc1,1,.,4,.,.,i
O=C(c1cc2nc(-c3ccc(F)cc3)cc(C(F)(F)F)n2n1)N1CCOCC1,54*,2,0,4,-5,i
Cn1cccc1C(=O)OCc1ccc(C(C)(C)C)cc1,-5,-1,0,1,4,i
CC1CN(S(=O)(=O)c2ccc(C(=O)O)cc2)CC(C)O1 (centres undefined),-2,3,0,1,-1,i
Cc1ccc(C(=O)NCC(c2ccc(F)cc2)N2CCOCC2)cc1 (centres undefined),-2,3,0,9,0,i
CC(Cc1c[nH]c2ccccc12)NC(=O)OCCCl (centres undefined),1,2,0,3,-8,+
O=C(NC12CC3CC(CC(C3)C1)C2)c1ccc(N2CCNCC2)c([N+](=O)[O-])c1,-20,-6,-2,-5,3,+
CCCCN1CC(COCc2ccccc2)Oc2cccc(OCCN3C(=O)[C@@H]4[C@H](C3=O)C3C=C[C@H]4C3)c2S1(=O)=O (some centres undefined),-178,.,172*,1,.,i
COc1ccc(CCC(=O)Nc2c(-c3ccc(N(C)C)cc3)[nH][nH]c2=O)cc1,.,.,.,.,.,i
O=C(NC(=O)c1ccccc1)Nc1cccc(S(=O)(=O)N2CCCCC2)c1,-4,-4,0,-1,-2,i
COc1ccc(NC(=O)c2ccccc2)cc1NS(=O)(=O)c1ccc(F)cc1,16,7,-5,4,2,i
FC(F)(F)c1cc(C(F)(F)F)n2nc(-c3sccc3-n3cccc3)cc2n1,-118,1,14,1,-4,+
CC(=O)Nc1sc(/C(C#N)=C/c2ccc(Cl)c(Cl)c2)nc1-c1ccc(C)cc1,-320,.,281*,-8,.,+
COc1ccc(CCN2CC(C(=O)NCc3cccc4[nH]ccc34)CCC2=O)cc1 (centres undefined),0,0,1,-4,-6,i
CC(=O)Nc1nc2n(n1)C(c1ccc(F)cc1)C=C(c1ccccc1)N2 (centres undefined),-6,6,75*,6,-17,i
